Measurements as given in PubChem BioAssay (EPA / NIEHS).
“And” between values parts separate entries of the source, which are not always exact repeats. Equal values may be shown once. Inconclusive results are not listed. The source made the active and inactive calls. How the source made its calls: active means hit-call score of the fitted dose curve at least 0.9, where 1 is the maximum; inconclusive means response in the unintended direction; inactive means score below 0.9.

These compounds were tested against human Opioid Receptor Mu (Opiate Mu), OPRM1 (gene 4988) (UniProt P35372) (assay: NVS_GPCR_hOpiate_mu: NovaScreen (NVS) G Protein-Coupled Receptor Assay for human Opioid Receptor Mu (Opiate Mu) (AID 2283290);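 further: hits lower bound tracer signal versus DMSO meaning displacement of the ligand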).
Chain of human Opioid Receptor Mu (Opiate Mu), OPRM1 (gene 4988) (P35372 whole entry, looked up): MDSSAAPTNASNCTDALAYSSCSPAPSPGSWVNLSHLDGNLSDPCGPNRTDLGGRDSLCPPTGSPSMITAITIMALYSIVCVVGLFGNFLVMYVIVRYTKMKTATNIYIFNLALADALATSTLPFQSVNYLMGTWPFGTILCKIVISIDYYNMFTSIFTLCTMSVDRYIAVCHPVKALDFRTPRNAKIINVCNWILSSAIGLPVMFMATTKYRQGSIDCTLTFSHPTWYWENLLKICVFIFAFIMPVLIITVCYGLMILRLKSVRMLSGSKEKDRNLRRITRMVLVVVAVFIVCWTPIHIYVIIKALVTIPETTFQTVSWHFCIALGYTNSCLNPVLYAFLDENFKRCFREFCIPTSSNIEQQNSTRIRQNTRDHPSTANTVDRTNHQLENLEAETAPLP
Description: NVS_GPCR_hOpiate_mu is a biochemical, single-readout assay that uses extracted gene-proteins from CHO in a cell-free assay. Measurements were taken 2.5 hours after chemical dosing in a 96-well plate.NVS_GPCR_hOpiate_mu is one of one assay component(s) measured or calculated from the NVS_GPCR_hOpiate_mu assay. It is designed to make measurements of radioligand binding, a form of binding reporter, as detected with scintillation counting signals by Filter-based radiodetection technology.Data from the assay component NVS_GPCR_hOpiate_mu was analyzed into 1 assay endpoint. This assay endpoint, NVS_GPCR_hOpiate_mu, was analyzed in the positive analysis fitting direction relative to DMSO as the negative control and baseline of activity. Using a type of binding reporter, loss-of-signal activity can be used to understand changes in the binding as they relate to the gene OPRM1. Furthermore, this assay endpoint can be referred to as a primary readout, because the performed assay has only produced 1 assay endpoint. To generalize the intended target to other relatable targets, this assay endpoint is annotated to the gpcr intended target family, where the subfamily is rhodopsin-like receptor.
Binding assays used specific radioligands (tritiated, iodinated) with non-radioactive competitive displacement ligands in agonist or antagonist protocols (as indicated) and various reference compounds and inhibitors to titrate specific binding to receptors and transporters. Most enzyme assays (CYPs, kinases, phosphatases, proteases, HDACs) used recombinant protein and specific substrates (fluorescence mostly, some colorimetric and radioactive) and inhibitors, followed by a biochemical separation of substrate and product. All assays for the biochemical HTS were initially run in duplicate at a single concentration (10 uM for CYP450 assays and 25 uM for all others). […] Each assay was run with positive and negative controls, and concurrent controls on every plate. The follow-up (secondary) screen tested active chemical-pairs in concentration series, as well as a few additional assays not tested in the primary screen, some selected negative inactives, and several cases re-run in the concentration series for confirmatory purposes.
For `CO/C=C(/C(=O)OC)c1ccccc1Oc1cc(Oc2ccccc2C#N)ncn1`, the outcome was “inactive”.
For `CS/C(C)=N/OC(=O)N(C)SN(C)C(=O)O/N=C(\C)SC`, the outcome was “inactive”.
For `COc1ccc(C(c2ccc(OC)cc2)C(Cl)(Cl)Cl)cc1`, the outcome was “inactive”.
In the case of `CCCC1COC(Cn2cncn2)(c2ccc(Cl)cc2Cl)O1` (stereo not drawn), the AC50 is reported as 8.68 µM (active).
`CCOP(=S)(OCC)SCn1c(=O)oc2cc(Cl)ccc21` was tested, and the AC50 was 19.2 µM (active).
With `N#CC(CCc1ccc(Cl)cc1)(Cn1cncn1)c1ccccc1` (stereo not drawn) the outcome was “inactive”.
`COC(=O)N(OC)c1ccccc1COc1ccn(-c2ccc(Cl)cc2)n1` was tested, and the AC50 was 0.879 µM (active).
With `CNC(=S)S` the outcome was “inactive”.
With `CC1COC(Cn2cncn2)(c2ccc(Oc3ccc(Cl)cc3)cc2Cl)O1` (stereo not drawn) the AC50 was 1.88 µM (active).
`CN(C)C(=S)SSC(=S)N(C)C` was tested, and the AC50 was 5.29 µM (active).
For `C=CCC1=C(C)C(OC(=O)C2C(C=C(C)C)C2(C)C)CC1=O` (stereo not drawn), the outcome was “inactive”.
With `O=C(Nc1ccccc1)Nc1ccnc(Cl)c1` the AC50 was 6.97 µM (active).
With `CCCCNC(=O)OCC#CI` the AC50 was 9.57 µM (active) and 6.68 µM (active).
